# Laboratory results reported in PubChem BioAssay (NCATS).
# Results filed as inconclusive are left out. Entries that show only a call come without a potency. Active and inactive are the calls of the source. Calls come from the whole dose curve; as a rule, active = well fitted inhibition curve with a large enough effect; inconclusive = small, poorly fitted or top-dose-only effect; inactive = no such curve, though single readings can be large or run the other way.
# Tested on: Zika virus NS2B-NS3 protease (unlinked)
# Experiment: Optimization of GU AMC qHTS for Zika virus inhibitors: Unlinked NS2B-NS3 protease assay (AID 1347151); note: nearly all actives have a fitted effect of over 80% in size
# Settings: recombinant ZIKV NS2B-NS3 protease, fluorogenic AMC substrate; series mostly up to 52.5 µM
# How it was run: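 Percent inhibition is derived from the 15-min change in AMC fluorescence, normalized against no-inhibitor and no-enzyme controls, then fitted to a 4-parameter Hill curve. Aprotinin was the intraplate control.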
# Potency is the fitted concentration of half-maximal effect.
row,SMILES,Potency
1,Ic1ccccc1CNC1C2CCN(CC2)C1C(c1ccccc1)c1ccccc1 (stereo unspecified),inactive
2,CC(N)Cc1c[nH]c2ccc(OCc3cccs3)cc12 (stereo unspecified),inactive
3,O=C1CC[C@@]2(O)C3Cc4ccc(O)c5c4C2(CCN3CC2CC2)[C@H]1O5 (stereo partly specified),inactive
4,CN1CC[C@@]2(C)c3cc(OC(=O)Nc4ccccc4)ccc3N(C)[C@@H]12,inactive
5,COc1ccc2[nH]cc(CCN)c2c1,inactive
6,Cc1c2ccncc2c(C)c2c1[nH]c1ccccc12,21.2 µM (active)
7,CN1CCC(c2c[nH]c3ccc(O)cc23)CC1,inactive
8,N=C(N)c1ccc(CS(=O)(=O)F)cc1,inactive
9,CC(N)Cc1c[nH]c2ccc(O)cc12 (stereo unspecified),inactive
10,C[N+]1(C)CCc2cc3c(cc2[C@H]1[C@@H]1OC(=O)c2c1ccc1c2OCO1)OCO3,inactive
11,Clc1ccc(N2CC3CCC(C2)N3)nn1,inactive
12,NC(=O)c1ccc(OCC(O)CN2CC=C(c3ccc(F)cc3)CC2)cc1 (stereo unspecified),inactive
13,CCCN(CCC)[C@@H]1CCc2cccc(O)c2C1,inactive
14,O=[N+]([O-])c1ccc2nc(N3CCNCC3)ccc2c1,inactive
15,Oc1ccc2c3c1O[C@H]1c4oc5ccccc5c4C[C@@]4(O)C(C2)N(CC2CC2)CCC314 (stereo partly specified),inactive
16,CC(C)(O)[C@@H]1C2OC(=O)[C@@H]1[C@]1(O)C[C@H]3O[C@]34C(=O)O[C@H]2[C@]14C (tested in a mixture with another compound),inactive

row,SMILES,Potency
1,C=CCN1CCC23c4c5ccc(O)c4O[C@H]2C(=O)CC[C@@]3(O)C1C5 (stereo partly specified),inactive
2,CCOC(=O)c1ncn2c1[C@@H]1CCCN1C(=O)c1cc(OC)ccc1-2,inactive
3,CN1CCC[C@@H]1Cc1c[nH]c2ccc(Nc3ncccc3[N+](=O)[O-])cc12,inactive
4,CC(C)(C)c1cc(C=C(C#N)C#N)cc(C(C)(C)C)c1O,10.6 µM (active)
5,Nc1ccc(CCN2CCN(c3cccc(C(F)(F)F)c3)CC2)cc1,inactive
6,CCNC(=O)[C@H]1O[C@@H](n2cnc3c(N)ncnc32)[C@H](O)[C@@H]1O,inactive
7,CCN1C[C@@]2(COC)C3[C@@H](OC)C4[C@@H]1C3([C@@H]1C[C@]3(O)[C@H](OC(=O)c5ccccc5)[C@@H]1[C@]4(OC(C)=O)[C@@H](O)[C@@H]3OC)[C@H](OC)C[C@H]2O,inactive
8,Cc1[nH]c2ccc(O)cc2c1CCN,inactive
9,COC(=O)N1CCN(C(=O)Cc2ccc(Cl)c(Cl)c2)C(CN2CCCC2)C1 (stereo unspecified),inactive
10,CO[C@H]1CC=C2CCN3CCC4=C(CC(=O)OC4)[C@]23C1,inactive
11,Cc1o[nH]c(=O)c1CC(N)C(=O)O (stereo unspecified),inactive
12,CC(=O)OCC1=C(C(=O)O)N2C(=O)[C@@H](NC(=O)CCC[C@@H](N)C(=O)O)[C@H]2SC1,inactive
13,Oc1ccc2c3c1O[C@H]1c4[nH]c5ccccc5c4C[C@@]4(O)C(C2)N(CC2CC2)CCC314 (stereo partly specified),inactive
14,COc1ccc2[nH]c3c(c2c1)CCNC3,26.7 µM (active)
15,CCCN(CCC)[C@H]1CCc2c(F)ccc(O)c2C1,inactive
